Measurements published in PubChem BioAssay AID1159580 (chemical genetic matrix, 2015).
Where “and” joins values, the source holds several entries; their conditions need not be identical. Identical values can stand only once. Among all 5,500 compounds or so, about 2,000 (36%) were called active. Inconclusive results (about 18%) are left out. Cut-off read from the data, not from the text of the source: active = normalized growth mostly below about 0.91 (no sharp cut-off); inconclusive = no clear call, values can overlap the other calls; inactive = mostly above about 0.92. Some of the results follow.

Experiment: chemical genetic growth profiling, strain panel (AID 1159580);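 note: tested at 20 µM; growth read once vehicle control cultures reached saturation at 30 °C; 1 = growth at the plate median or of vehicle wells; lower values mean less growth of the strain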
Conditions: S. cerevisiae deletion strains, growth OD

Measured: normalized growth

CC1=CC(=O)C(C(C)C)=CC1=O
active: locus YAL013W, strain DEP1, stronger effect = lower value 0.784 | locus YAL026C, strain drs2, stronger effect = lower value 0.711 | locus YAL030W, strain snc1, stronger effect = lower value 0.914 | locus YBR009C, strain hhf1, stronger effect = lower value 0.488 | locus YBR021W, strain FUR4, stronger effect = lower value 0.827 | locus YCL011C, strain gbp2, stronger effect = lower value 0.375 | locus YCR088W, strain abp1, stronger effect = lower value 0.777 | locus YDL192W, strain arf1, stronger effect = lower value 0.776 | locus YDR101C, strain arx1, stronger effect = lower value 0.87 | locus YDR137W, strain rgp1, stronger effect = lower value 0.665 | locus YDR159W, strain sac3, stronger effect = lower value 0.773 | locus YDR318W, strain mcm21, stronger effect = lower value 0.878 | locus YDR388W, stronger effect = lower value 0.925 | locus YDR392W, strain spt3, stronger effect = lower value 0.455 | locus YDR502C, strain sam2, stronger effect = lower value 0.857 | locus YEL003W, strain gim4, stronger effect = lower value 0.416 | locus YER155C, strain BEM2 (second series), stronger effect = lower value 0.425 | locus YER155C, strain BEM2, stronger effect = lower value 0.871 | locus YER167W, strain BCK2, stronger effect = lower value 0.897 | locus YGL086W, strain mad1, stronger effect = lower value 0.846 | locus YGL227W, strain vid30, stronger effect = lower value 0.217 | locus YGL248W, strain PDE1, stronger effect = lower value 0.849 | locus YGR078C, strain PAC10, stronger effect = lower value 0.547 | locus YGR135W, strain pre9, stronger effect = lower value 0.826 | locus YGR252W, strain gcn5, stronger effect = lower value 0.746 | locus YHR129C, strain ARP1, stronger effect = lower value 0.864 | locus YHR142W, strain chs7, stronger effect = lower value 0.775 | locus YHR200W, strain rpn10, stronger effect = lower value 0.911 | locus YIL066C, strain RNR3, stronger effect = lower value 0.828 | locus YIL125W, strain kgd1, stronger effect = lower value 0.926 | locus YIR030C, strain dcg1, stronger effect = lower value 0.9 | locus YJL129C, strain trk1, stronger effect = lower value 0.65 | locus YJL164C, strain tpk1, stronger effect = lower value 0.785 | locus YJL166W, strain qcr8, stronger effect = lower value 0.415 | locus YJR043C, strain POL32, stronger effect = lower value 0.79
0.468 (active) and 0.942 (inactive): locus YJL095W, strain BCK1, stronger effect = lower value
0.556 (active) and 0.951 (inactive): locus YHR030C, strain SLT2, stronger effect = lower value
inactive: locus YAL021C, strain ccr4, stronger effect = lower value 0.91 | locus YBL061C, strain skt5, stronger effect = lower value 0.992 | locus YBR023C, strain chs3, stronger effect = lower value 0.997 | locus YBR171W, strain sec66, stronger effect = lower value 0.996 | locus YBR229C, strain ROT2, stronger effect = lower value 0.984 | locus YBR231C, strain swc5, stronger effect = lower value 0.956 | locus YBR279W, strain paf1, stronger effect = lower value 0.98 | locus YCL016C, strain dcc1, stronger effect = lower value 0.984 | locus YCL029C, strain bik1, stronger effect = lower value 0.926 | locus YCL061C, strain MRC1, stronger effect = lower value 0.966 | locus YCL069W, strain vba3, stronger effect = lower value 0.993 | locus YDL005C, strain med2, stronger effect = lower value 0.974 | locus YDL035C, strain GPR1, stronger effect = lower value 0.859 | locus YDL040C, strain nat1, stronger effect = lower value 0.996 | locus YDL074C, strain BRE1, stronger effect = lower value 0.797 | locus YDL101C, strain DUN1, stronger effect = lower value 0.954 | locus YDL185W, strain tfp1, stronger effect = lower value 0.935 | locus YDR001C, strain nth1, stronger effect = lower value 1 | locus YDR069C, strain doa4, stronger effect = lower value 0.988 | locus YDR162C, strain NBP2, stronger effect = lower value 0.858 | locus YDR195W, strain ref2 1.03 | locus YDR297W, strain sur2, stronger effect = lower value 0.989 | locus YDR335W, strain msn5, stronger effect = lower value 0.998 | locus YEL037C, strain rad23, stronger effect = lower value 0.996 | locus YEL061C, strain CIN8 (second series), stronger effect = lower value 0.917 | locus YER015W, strain faa2, stronger effect = lower value 0.989 | locus YER016W, strain bim1, stronger effect = lower value 1.01 | locus YER110C, stronger effect = lower value 0.922 | locus YER111C, strain swi4, stronger effect = lower value 0.994 | locus YFR010W, strain ubp6, stronger effect = lower value 0.93 | locus YGL078C, strain dbp3, stronger effect = lower value 0.932 | locus YGL167C, strain pmr1, stronger effect = lower value 0.996 | locus YGL173C, strain kem1, stronger effect = lower value 0.947 | locus YGL240W, strain doc1, stronger effect = lower value 0.938 | locus YGL253W, strain hxk2, stronger effect = lower value 0.956 | locus YHR013C, strain ard1, stronger effect = lower value 0.995 | locus YHR027C, strain rpn1, stronger effect = lower value 0.996 | locus YHR079C, strain IRE1 (second series), stronger effect = lower value 0.935 | locus YHR079C, strain IRE1, stronger effect = lower value 0.941 | locus YHR094C, strain hxt1, stronger effect = lower value 0.949 | locus YIL073C, strain SPO22, stronger effect = lower value 0.765 | locus YJL092W, strain hpr5, stronger effect = lower value 0.989 | locus YJL095W, strain BCK1 (second series), stronger effect = lower value 0.928 | locus YJL115W, strain asf1, stronger effect = lower value 0.981 | locus YJL134W, strain LCB3, stronger effect = lower value 0.982 | locus YJL154C, strain vps35, stronger effect = lower value 0.989 | locus YJL168C, strain set2, stronger effect = lower value 0.942 | locus YJL187C, strain SWE1 (second series), stronger effect = lower value 0.931 | locus YJL187C, strain SWE1, stronger effect = lower value 0.974
